# High-throughput results: PubChem BioAssay, National Center for Advancing Translational Sciences (NCATS)
# Hits are enriched below; roughly 7.4% of the tested compounds scored in any of these assays.
# Luc counter: counter-screen: inhibitors of Kinase-Glo firefly luciferase; Q27757; Kinase-Glo luciferase, ATP luminescence, 8 min; Potency, µM (series often up to 38.3 µM), most hits filed as inhibitors; hit rate 0.28% among 200,000; AID 1379; further: nearly all actives have a fitted effect of over 60% in size
#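 Compound is pinned into ATP-containing buffer (10 uM ATP, imidazole pH 7.2, 7 mM MgCl2). Kinase-Glo luciferase reagent is then added. Light output is recorded following an 8-min room-temperature incubation.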
# FLuc counter: counter-screen for miR-21 project: firefly luciferase inhibitors or activators. P08659. purified FLuc, Km substrates, luminescence inhibition. Potency, µM (series often up to 57.5 µM), most hits filed as inhibitors. hit rate 6.9% among 360,000; further: nearly all actives have a fitted effect of over 55% in size
# Target sequence (P08659 whole entry, looked up): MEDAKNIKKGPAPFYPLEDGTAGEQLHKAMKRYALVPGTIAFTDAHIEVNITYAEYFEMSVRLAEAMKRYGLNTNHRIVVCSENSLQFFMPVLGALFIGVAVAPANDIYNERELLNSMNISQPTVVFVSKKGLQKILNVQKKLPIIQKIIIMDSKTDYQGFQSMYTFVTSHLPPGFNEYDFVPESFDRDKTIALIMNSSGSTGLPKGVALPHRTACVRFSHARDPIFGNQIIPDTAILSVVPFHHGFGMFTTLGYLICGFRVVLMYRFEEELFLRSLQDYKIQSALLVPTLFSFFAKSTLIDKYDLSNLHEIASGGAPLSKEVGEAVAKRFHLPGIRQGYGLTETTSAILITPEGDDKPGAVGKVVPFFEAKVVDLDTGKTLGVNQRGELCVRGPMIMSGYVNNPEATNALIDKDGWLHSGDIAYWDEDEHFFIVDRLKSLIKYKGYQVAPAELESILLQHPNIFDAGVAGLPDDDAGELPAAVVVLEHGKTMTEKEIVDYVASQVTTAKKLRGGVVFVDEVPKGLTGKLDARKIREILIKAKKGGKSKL
#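 Biochemical qHTS of compounds, final roughly 60 µM downward over six points, against 10 nM purified firefly luciferase using Km concentrations of substrates (10 uM D-luciferin, 10 uM ATP) in Tris acetate pH 7.5 buffer; luminescence output.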
# ELG1 genotox: genotoxicity induction in ELG1-luciferase HEK293T cells. HEK293T ELG1-luciferase reporter, luminescence, 16 h. Potency, µM (titrated, usually from 46 µM), hits mostly activators. hit rate 1.3% among 330,000; further: nearly all actives have a fitted effect of over 60% in size
#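 ELG1-luciferase HEK293T cells, 2,000/well; compound pinned in; 16 hr, 37 °C, 5% CO2; ONE-Glo, 30 min RT; luminescence on CCD imager.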
# SMN2 splice up: enhancers of SMN2 splice variant expression. Potency, µM (doses to about 46.1 µM), usual class: activators. HEK293 SMN2-luciferase splicing reporter, luminescence, 30-36 h. AID 1458. hit rate 2.8% among 210,000; further: nearly all actives have a fitted effect of over 55% in size
#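 qHTS luciferase splicing reporter: luminescence rises when SMN2 exon 7 is included in transfected HEK293 cells. Compound exposure lasted 30-36 h at 37C, with 4.5 mM final sodium butyrate as control, followed by a ONE-Glo read.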
# NPC1 promoter act: activators of NPC1 promoter; Huh7 NPC1 promoter luciferase reporter, 24 h; Potency, µM (highest dose often 9.22 µM), hits mostly activators; hit rate 2.4% among 320,000; further: nearly all actives have a fitted effect of over 60% in size
#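 Huh7 reporter cells (NPC1 promoter driving luciferase) are dosed with compound for 24 h at 37 °C, 5% CO2; luciferase detection reagent is then added and luminescence measured after 10 min at ambient temperature.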
# Rab9 promoter act: activates the Rab9 promoter | Huh7 Rab9 promoter-luciferase reporter, luminescence, 24 h | Potency, µM (series often up to 9.22 µM), usual class: activators | hit rate 2.8% among 320,000 | AID 485297; further: nearly all actives have a fitted effect of over 60% in size
#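 Luminescence read-out: Huh7 cells stably expressing Rab9-luciferase, treated 24 h with compound at 37 °C, then lysed with luciferase reagent for 10 min at ambient before reading.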
# Hits are given with their value; i = inactive; ? = inconclusive; nt = no result given; [ ] = another dose, or the depositor's remark. The call rests on the fitted dose curve; in most records, active means well fitted curve in the direction sought with a large enough effect; inconclusive means small, poorly fitted or top-dose-only effect, or another doubt; inactive means no such curve, though single readings can be large; an effect the other way counts as inactive or inconclusive.
SMILES,Luc counter,FLuc counter,ELG1 genotox,SMN2 splice up,NPC1 promoter act,Rab9 promoter act
N[C@H](C(=O)O)c1cccc(O)c1,i,nt,nt,i,nt,nt
COc1ccc(Nc2nnc(SCC(=O)NC3CC3)s2)cc1,nt,19µM,i,nt,i,i
CC(=O)Cn1nnc2sc3c(c2c1=O)CCC(C(C)(C)C)C3 (stereo not given),i,21.3µM,i,i,3.55µM,2.82µM
O=[N+]([O-])c1cccc2ccc(/C=C/c3ccc(Cl)cc3)nc12,nt,?,i,nt,?,?
COc1cccc(CSc2nc3ccncc3n2CC(=O)Nc2ccc(OC)c(OC)c2OC)c1,nt,15.1µM,nt,?,nt,nt
CCCC(=O)c1ccc(N2CCCCC2)c(F)c1,i,13µM,?,i,?,?
CC(=O)Nc1ccc(S(=O)(=O)Nc2cc(C)ccn2)cc1,i,i,i,i,i,i
N#Cc1ccc(Cl)cc1NC(=O)CSc1nc2nc(-c3cccs3)cc(C(F)(F)F)c2c(=O)[nH]1,nt,i,i,nt,i,i
c1ccc(N2CCN(c3nc4cc5c(cc4s3)OCO5)CC2)cc1,i,1.1µM,i,?,0.79µM,0.71µM
CCCc1nnc(NC(=O)c2cc(=O)c3cc(C)c(C)cc3o2)s1,nt,12µM,nt,i,nt,nt
O=C(Nc1nccs1)c1ccc(N2C(=O)[C@@H]3[C@H](C2=O)[C@H]2C=C[C@@H]3C2)cc1,nt,27µM,?,nt,2.5µM,3.5µM
CCN(CC)C(=O)CC(c1cc(OC)c(OC)c(OC)c1)c1c(OC)cc(OC)c2c(-c3ccccc3)cc(=O)oc12 (stereo not given),nt,i,i,nt,i,i
Cc1cc2nc(/C(C#N)=C\c3ccc(-c4ccccc4C(=O)O)o3)[nH]c2cc1C,nt,1.5µM,i,nt,i,i
CCN(CC)c1ccc(/C=N/NC(=O)c2ccoc2C)c(O)c1,nt,2.69µM,16.4µM,nt,?,i
COc1ccc(S(=O)(=O)c2cc(NS(=O)(=O)c3ccc(Cl)cc3)c(C)c(C)c2O)cc1,nt,?,nt,i,nt,nt
COc1ccc(-c2csc(-c3ccc(C(=O)O)cc3)n2)cc1,i,0.953µM,i,2µM,0.316µM,0.126µM
CCOC(=O)C1CCN(C(=O)Nc2ccc3c(c2)nc(C)n3C)CC1,i,i,?,11.2µM,?,?
Cc1cc(C(=O)NCCC2=CCCCC2)c(C)o1,i,?,?,11µM,1µM,10µM
COc1ccc2oc(-c3ccco3)cc(=O)c2c1,?,12µM,?,11µM,2.5µM,0.79µM
Cc1cc(C)c2nc(-c3ccncc3)cc(C(=O)N3CCN(Cc4ccccc4Cl)CC3)c2c1,nt,15µM,i,nt,i,i
CC1=NN2C(=N)/C(=C\c3ccc(SCc4ccccc4)o3)C(=O)N=C2S1,i,i,i,i,i,i
Cn1c(-c2ccc(F)cc2)cnc1SCC(=O)N1CCCc2ccccc21,i,?,i,i,i,i
COc1ccc(C(=O)Nc2nc3cc4c(cc3s2)OCO4)c(OC)c1,nt,0.43µM,?,nt,0.79µM,0.79µM
Nc1[nH]n(-c2ccccc2)c(=O)c1N=Nc1ccccc1[N+](=O)[O-],i,?,3.2µM,?,2µM,0.56µM
Cc1[nH]c2ccccc2c1/C=N/Nc1nc2ccccc2[nH]1,nt,4.3µM,?,nt,?,i
SMILES,Luc counter,FLuc counter,ELG1 genotox,SMN2 splice up,NPC1 promoter act,Rab9 promoter act
CC(NS(=O)(=O)c1ccc(OCC(=O)NCc2ccccn2)cc1)c1ccccc1 (stereo not given),nt,i,i,nt,i,i
c1ccc(SCc2nc(-c3cccnc3)no2)cc1,i,11µM,3.7µM,11µM,2µM,1.4µM
COc1ccc(OC)c(NC(=O)c2c(NCc3ccc(C)o3)sc3c2CCC(C)C3)c1 (stereo not given),nt,i,nt,nt,nt,nt
COc1ccc2c(CCNC(=O)Nc3ccccc3)c[nH]c2c1,i,i,i,nt,i,i
Clc1cccc(OCc2nnc(-c3ccccc3Br)o2)c1,nt,?,i,nt,i,i
CCOc1ccccc1-c1nc(-c2ccncc2)no1,i,i,nt,i,nt,nt
COc1ccc2nc(-c3ccco3)c(-c3ccco3)nc2c1,i,2.69µM,?,i,i,?
O=C(CNC(=O)N1CC(=O)Nc2ccccc21)Nc1cccc(F)c1,nt,i,i,nt,i,i
Cc1cc2nc(-c3ccc(SCc4ccccn4)nc3)[nH]c2cc1C,i,5.4µM,i,i,?,2.5µM
c1cncc(-c2nc3cc4ccccc4cc3[nH]2)c1,?,0.6µM,?,4µM,?,1.6µM
Cc1ccc(NC(=O)COC(=O)CNC(=O)c2ccc(Br)cc2)c(C)c1,i,i,i,i,i,i
O=C(/C=C/Sc1ccccc1)c1ccccc1,i,0.426µM,?,i,i,i
O=c1oc(-c2cccs2)nc2scc(-c3cccs3)c12,i,7.6µM,i,11µM,i,i
CC(C)(C)c1nc2scc(-c3cccs3)c2c(=O)o1,i,13µM,i,nt,i,i
O=C(Nc1ccccc1Cl)c1cccs1,i,?,i,i,i,i
Cn1c(CC(=O)NNC(=O)c2cccnc2)nc2ccccc21,nt,nt,i,nt,i,i
COc1ccc(CNc2ncnc3c2cnn3-c2ccc(C)c(C)c2)cc1,nt,i,nt,nt,nt,nt
C/C(=N/NC(=O)c1nnn(-c2nonc2N)c1-c1ccccc1)c1ccc2c(c1)OCO2,nt,i,i,nt,i,i
Oc1cccc2ccc(/C=C/c3c(F)cccc3Cl)nc12,?,3µM,15µM,25µM,?,4µM
CCOc1ccccc1C1NC(=O)CCC1[N+](=O)[O-] (stereo not given),nt,i,i,nt,i,i
C[C@H](CO)N1C[C@H](C)[C@@H](CN(C)S(=O)(=O)c2cn(C)cn2)Oc2ccc(NC(=O)C3CCCCC3)cc2C1=O,nt,nt,i,nt,nt,nt
COCCN(CCOC)C(=O)c1cc2sc3ccccc3c2s1,i,i,i,i,i,i
COc1cc(/C=N/NC(=S)N/N=C/c2cc(OC)c(OC)c(OC)c2)cc(OC)c1OC,i,0.213µM,?,4.47µM,i,i
O=C(Nc1ccc(-c2nc3cccnc3s2)cc1)C1CCCO1 (stereo not given),?,0.6µM,?,1.1µM,0.13µM,0.1µM
O=C(CSc1nnc(SCc2ccc(Cl)cc2)s1)N1CCN(C(=O)c2ccco2)CC1,i,9.53µM,i,i,i,i
SMILES,Luc counter,FLuc counter,ELG1 genotox,SMN2 splice up,NPC1 promoter act,Rab9 promoter act
CC(C)NC(=O)CSc1nc(-c2ccccc2)cs1,i,19µM,i,?,?,2.5µM
COc1cc2c(cc1OC)C(C)N(C(C)=O)CC2 (stereo not given),i,i,?,0.63µM,i,i
COc1ccc(-c2cc(-c3ccccc3)n[nH]2)c(O)c1,i,6µM,8.2µM,13µM,?,2.2µM
CS(=O)(=O)C1=NSC2=NC(=O)/C(=C\c3ccc(OC(=O)c4ccco4)c(Br)c3)C(=N)N21,nt,13µM,i,nt,i,i
CC(=O)c1cccc(OCC(=O)c2cc(C)n(-c3cc(C)on3)c2C)c1,i,?,i,i,i,i
O=C1c2ccccc2C(=O)N1OCc1ccccc1[N+](=O)[O-],i,17µM,i,i,i,i
CCOC(=O)C1CCN(C2=NC(=O)/C(=C/c3ccccc3OC)S2)CC1,nt,?,i,nt,i,i
Cc1ccc(N(CC(=O)NC(C)(C)C)C(=O)CNC(=O)c2cccs2)c(C)c1,i,i,i,i,i,i
C/C(=N\NC(=O)OC(C)(C)C)c1ccc(-n2ccnc2)cc1,i,i,i,i,i,i
